Data reported in PubChem BioAssay (NCATS).
Results filed as inconclusive are left out. The source made the active and inactive calls. The call rests on the fitted dose curve; in most records, active means well fitted activation curve with a large enough effect in the main read-out, with a control signal flat (not every such curve was filed as active); inconclusive means small, poorly fitted or top-dose-only effect, or effect the other way, or a change in a side signal; inactive means flat fitted curve, though single readings scatter.

Each molecule was assayed against 3',5'-cyclic-AMP phosphodiesterase 4B (Homo sapiens) (UniProt Q07343) (assay: qHTS Assay for Inhibitors of PDE-IV (AID 607)). Details: HEK293 ACTOne CNG channel cells, membrane potential fluorescence; series mostly up to 22.9 µM.
3',5'-cyclic-AMP phosphodiesterase 4B (Homo sapiens), sequence (Q07343 whole entry, looked up): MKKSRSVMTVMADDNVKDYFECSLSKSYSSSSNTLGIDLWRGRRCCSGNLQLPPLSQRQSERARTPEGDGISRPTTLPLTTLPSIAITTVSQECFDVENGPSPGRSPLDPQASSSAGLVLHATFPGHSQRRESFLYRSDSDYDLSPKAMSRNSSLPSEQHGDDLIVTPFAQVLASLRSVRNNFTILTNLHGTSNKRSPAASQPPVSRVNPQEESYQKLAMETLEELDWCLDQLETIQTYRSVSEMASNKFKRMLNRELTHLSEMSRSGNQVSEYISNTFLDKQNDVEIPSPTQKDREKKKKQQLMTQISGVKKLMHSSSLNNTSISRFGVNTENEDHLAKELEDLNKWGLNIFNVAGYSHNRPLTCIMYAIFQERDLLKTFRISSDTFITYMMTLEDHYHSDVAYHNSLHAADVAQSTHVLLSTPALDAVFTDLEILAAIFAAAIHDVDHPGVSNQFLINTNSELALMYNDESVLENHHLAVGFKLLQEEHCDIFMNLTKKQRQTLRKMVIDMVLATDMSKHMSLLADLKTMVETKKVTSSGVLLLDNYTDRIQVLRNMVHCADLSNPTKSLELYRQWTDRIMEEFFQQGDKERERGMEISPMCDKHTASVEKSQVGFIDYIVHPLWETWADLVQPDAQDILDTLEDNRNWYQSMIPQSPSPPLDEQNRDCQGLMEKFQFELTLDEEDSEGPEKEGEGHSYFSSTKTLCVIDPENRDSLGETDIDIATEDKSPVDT
Text: NIH Chemical Genomics Center [NCGC]
NIH Molecular Libraries Screening Centers Network [MLSCN]
The cyclic nucleotide phosphodiesterases (PDEs) are proteins that catalyze hydrolysis of 3', 5'-cyclic nucleotides, such as cyclic adenosine monophosphate (cAMP) and cyclic guanosine monophosphate (cGMP), to their corresponding 5'-nucleotide monophosphates. These enzymes play an important role in controlling cellular concentrations of cyclic nucleotides and have a central role in a variety of intracellular signaling events. cAMP PDEs are emerging as a promising class of drug targets in asthma and cardiovascular disease therapeutic areas.
There are no commercially available cell-based screening assays for PDE inhibitors: currently biochemical assays are done using pure substrates (cAMP or cGMP) and purified recombinant PDE enzymes. As with other biochemical screens on intracellular targets, false positives and false negatives may result from issues involving cell membrane permeability, cellular metabolism, and the like.
Here we report the development of a cell-based screening assay for cAMP phosphodiesterase (PDE) inhibitors. The assay is based on the BD ACTOne# technology (BD Biosciences) which utilizes a modified cyclic nucleotide-gated channel (CNG) to monitor intracellular cAMP changes in live cells. The CNG channel is localized on the plasma membrane, and opens when the intracellular cAMP level increases, resulting in ion flux and cell membrane depolarization. The influx of cations through the CNG channel can be quantified using membrane potential (MP) dyes. We modified the BD ACTOne technology to allow the detection of PDE inhibitors, and performed an inhibitor screen for PDE-IV, which is expressed endogenously in HEK293 cells. We optimized this assay in homogeneous 1536-well plate assay format for high throughput screening.
NCGC Assay Protocol Summary:
The medium contained 10% FBS (Invitrogen), 2 mM L-glutamine, and 250 ug/ml G418 (Cellgro) and 1 ug/ml puromycin (Clontech). ACTOneTM parental cells (BD Biosciences) were maintained in the same medium without puromycin.
The activity of the CNG channel was measured by BD ACTOneTM membrane potential dye kit (BD Biosciences). Forskolin, a positive control for cAMP activation and RO 20-1724, a PDE inhibitor, were both purchased from Sigma and solublized in DMSO.
Sequence,Parameter,Value,Description
1,Reagent,3 uL,1000 cells/well 1536 TC treated Black plate
3,Compound,0.5 uL,Kalypsys dispense RO 20-1724 100 uM final [A]
4,Reagent,3 uL,BD membrane potential dye
6,Compound,23 nL,Final concentration was 0.7nM to 22.9uM
8,Detector,EX 535 / EM 590 [B],Envision
Footnotes: [A] The stock 2 mM RO 20-1724 PDE inhibitor was made in 10 % DMSO. Parental cell line received 10 uM forskolin + 100 uM RO. [B] Envsion settings: Bottom Excitation 535/20 nm top emission 590/20, gain of 150 and 5 flashes per well.
Keywords: PDE, PDE-IV, cytotoxicity, flourescence, MLSMR, MLSCN, NIH Roadmap, qHTS, NCGC

Potency, inactive:
NS(=O)(=O)c1ccc(N=Nc2ccc(O)c(C(=O)O)c2)cc1
N[C@@](CC(=O)O)(Cc1ccccc1)C(=O)O
COc1c2c(c3c(c1CCC(=O)O)OC(C)(C)C=C3)OC(C)(C)C=C2
CN(C)CCNc1nc2c(c(=O)n(C)c(=O)n2C)n1C
c1ccc(B2OC[C@@H]3OB(c4ccccc4)O[C@H]([C@@H]4COB(c5ccccc5)O4)[C@@H]3O2)cc1
NC(=O)NCCS[C@H]1CCCC[C@@H]1O
O=S(=O)(O)c1ccc2c(N=Nc3cccc4ccccc34)c(O)c(S(=O)(=O)O)cc2c1
O=C(O)CC[C@]1(C(=O)O)CCC(=O)c2ccccc21
CCN(CC)CCN1c2ccccc2Sc2ccc3ccccc3c21
Fc1cccc(Cl)c1/C=N\N=C1c2ccccc2-c2ccccc21
COc1ccc(C(=O)N2CCC3(CC2)CN(c2ccccc2)C3)cc1
O=C1c2ccccc2-c2ccc(N=[N+]([O-])c3ccc4c(c3)C(=O)c3ccccc3-4)cc21
CN(CCc1ccccn1)c1ccc2c(c1)C(=O)c1ccccc1-2
CC(=O)O[C@H]1CC[C@@]2(C)C(=CC[C@@H]3[C@H]4CC[C@@H]([C@H](C)C(=O)O)[C@]4(C)CC[C@H]32)C1
O=C(O)[C@@H](Br)[C@@H](Br)c1ccccc1[N+](=O)[O-]
CC(=O)[C@@]1(N=Nc2ccc(S(N)(=O)=O)cc2)CCOC1=O
CC(C)(C)CC(C)(C)c1cc(O)c(O)c(CN2CCCCC2)c1
COc1cc2c(cc1OC)[C@H](c1ccccc1)CN(C)CC2
N=C(c1ccc2ccccc2c1)c1ccccc1Cc1ccccc1
CCN(CC)CC[n+]1ccc2c(C)c3[nH]c4ccc(O)cc4c3c(C)c2c1
COc1ccc(CCCC(=O)O)c(C)c1
O=C1OC(=O)[C@@H]2[C@@H]1[C@@H]1CC[C@H]2O1
Cc1cc(O)c(C(C)C)cc1CN1CCCCC1
N[C@@H](C(=O)O)[C@@H]1C[C@H]1C(=O)O
Cc1c(C)c(C)c(CC2(C)CSC2)c(CC2(C)CSC2)c1C
OCCNc1ncnc2c1ncn2[C@@H]1O[C@@H](CO)[C@H](O)[C@@H]1O
C[N+](C)(C)/N=C\c1ccc(O)c(O)c1
CCCCCCCCCCCCCCCC(=O)NC[C@@H](COP(=O)([O-])OCC[N+](C)(C)C)OCC
COc1cc(N=C(N)N=C(N)N)c2ncccc2c1
Cc1ccc(S(=O)(=O)O[C@H]2C[C@@H](C(C)(C)C)CC[C@@H]2c2ccccc2)cc1
O=C(O)CSc1ncccc1[N+](=O)[O-]
O=C(NCc1cccnc1)[C@@H]1[C@@H](C(=O)O)[C@H]2CC[C@@H]1O2
C[C@H](CCC(=O)NN)[C@@H]1CC[C@@H]2[C@H]3CC[C@H]4C[C@@H](O)CC[C@@]4(C)[C@@H]3CC[C@]21C
O=C(O)c1ccc(Nc2ccnc3cc(Cl)ccc23)cc1O
NC(=O)[C@@H]1CCCN1Cc1ccc2c(c1)OCO2
CC(C)(C)OC(=O)[C@H]([C@@H]1N[C@@H](C(=O)O)C(C)(C)S1)N1C(=O)c2ccccc2C1=O
CCSCCCC(=O)O
N#CCCn1c(=O)c(-c2cccc(C#N)c2)nc2cnc(Oc3ccccc3)nc21
Cc1nc2cnc(N3CCNCC3)nc2n(-c2ccccc2)c1=O
COc1ccc(/C=N\NC(=O)O)cc1
